Records with an inconclusive call do not appear. Calls of active or inactive are those of the source. Rule for the calls, unless noted: active = hit-call score of the fitted dose curve at least 0.9, where 1 is the maximum; inactive = score below 0.9.

For experiment [1], the target named is human Vitamin D Receptor (VDR), VDR (gene 7421) (UniProt P11473). The experiment in a line: ATG_VDR_TRANS: Attagene TRANS-FACTORIAL HepG2 Assay for human Vitamin D Receptor (VDR) (AID 2283022; active = hit-call score of the fitted dose curve at least 0.9, where 1 is the maximum). An outline of the steps:
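Steps: transfect HepG2 with GAL4-UAS-driven reporter constructs; dose compounds 24 h; isolate RNA, reverse-transcribe, PCR-amplify with 6-FAM-labelled primer extension and HpaI digestion; quantify fragments by capillary electrophoresis relative to DMSO.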

Experiment [2] is described as follows: BSK_3C_SRB: Viability Assessment in the BioMAP Diversity Plus: 3C Assay (AID 2283023).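 Note: cells read 24 h after compound dosing; fitted both ways against DMSO so a hit may be signal rise or drop.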 Conditions: primary human endothelial cells (HUVEC). An outline of the steps: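 Absorbance at 560 nm of sulforhodamine B-stained (0.1%) total protein served as a cytotoxicity readout in human umbilical vein endothelial cells, 24 h after chemical treatment. Signal was fitted bidirectionally relative to DMSO.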

Read-out in experiment [3]: Matrix Metallopeptidase 1 (MMP1), MMP1 (gene 4312)
As to the kind of experiment: BSK_BE3C_MMP1: BioMAP Diversity Plus: BE3C Assay for Matrix Metallopeptidase 1 (MMP1) Biomarker Activity (AID 2283024). Conditions: primary human bronchial epithelial cells; actives raise or lower the signal. An outline of the steps:
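In this multiplexed primary-cell system, human bronchial epithelium received chemicals for 24 h before an ELISA for MMP1. Values reflect bidirectional fits normalised to the DMSO baseline.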

A short description of experiment [4]: BSK_3C_Vis: BioMAP Diversity Plus: 3C Assay for Morphology Visualization (AID 2283025).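 For AC50: light microscopy image of cell morphology used as background control.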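 Note: fitted both ways so gain or loss versus DMSO counts.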 Conditions: primary human endothelial cells (HUVEC). An outline of the steps:
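Light-microscopy morphology readout, 24 h exposure, human primary umbilical vein endothelium; analysed relative to DMSO with bidirectional fitting.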

A short description of experiment [5]: BSK_BE3C_SRB: Viability Assessment in the BioMAP Diversity Plus: BE3C Assay (AID 2283028).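 For AC50: fitted both ways so AC50 may mark signal gain or loss versus DMSO.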 Conditions: primary human bronchial epithelial cells. Summed up:
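Cells (human bronchial epithelial, primary) are treated with chemicals, and after 24 h the parallel cultures are fixed in 10% TCA. These are then stained with 0.1% SRB and read at 560 nm. Gain or loss of signal is fitted relative to DMSO.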

Read-out in experiment [6]: Thrombomodulin, THBD (gene 7056)
As to the kind of experiment: BSK_3C_Thrombomodulin: BioMAP Diversity Plus: 3C Assay for Thrombomodulin Biomarker Activity (AID 2283029). Conditions: primary human endothelial cells (HUVEC); actives raise or lower the signal. An outline of the steps:
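In a multiplexed primary-cell system, human umbilical vein endothelium received chemical and was assayed 24 h later for thrombomodulin by ELISA. Parallel cultures were SRB-stained (0.1% SRB after 10% TCA fixation, read at 560 nm) to flag cytotoxicity.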

Read-out in experiment [7]: Urokinase-type plasminogen activator receptor (uPAR), PLAUR (gene 5329)
The experiment in a line: BSK_4H_uPAR: BioMAP Diversity Plus: 4H Assay for Urokinase-type plasminogen activator receptor (uPAR) Biomarker Activity (AID 2283030). Conditions: primary human endothelial cells (HUVEC); actives raise or lower the signal. Summed up:
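Cell-surface uPAR ELISA signal, measured 24 h after dosing human umbilical vein endothelial cells, was analyzed with bidirectional fitting relative to DMSO. Parallel SRB staining of total protein tracked overt cytotoxicity.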

Read-out in experiment [8]: Human Leukocyte Antigen - DR isotype (HLADR), HLA-DRA (gene 3122)
As to the kind of experiment: BSK_BE3C_HLADR: BioMAP Diversity Plus: BE3C Assay for Human Leukocyte Antigen - DR isotype (HLADR) Biomarker Activity (AID 2283032). Conditions: primary human bronchial epithelial cells; actives raise or lower the signal. An outline of the steps:
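BioMAP BE3C format: human bronchial epithelium, 24 h compound treatment, ELISA detection of HLA-DR, with bidirectional analysis relative to DMSO.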

Read-out in experiment [9]: Vascular cell adhesion molecule 1 (VCAM1), VCAM1 (gene 7412)
As to the kind of experiment: BSK_4H_VCAM1: BioMAP Diversity Plus: 4H Assay for Vascular cell adhesion molecule 1 (VCAM1) Biomarker Activity (AID 2283033).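 For outcome: cell-surface VCAM-1 protein measured by ELISA.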 Conditions: primary human endothelial cells (HUVEC); actives raise or lower the signal. Summed up: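 In this human endothelial (HUVEC) system, biomarker ELISA was run 24 h after compound addition, and total protein in parallel wells was assessed by SRB at 560 nm; DMSO served as negative control.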

Read-out in experiment [10]: Interferon-gamma inducible Protein 10 (IP10), CXCL10 (gene 3627)
The experiment in a line: BSK_BE3C_IP10: BioMAP Diversity Plus: BE3C Assay for Interferon-gamma inducible Protein 10 (IP10) Biomarker Activity (AID 2283034). Conditions: primary human bronchial epithelial cells; actives raise or lower the signal. An outline of the steps: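 BE3C cells (human bronchial epithelial, primary); 24 h exposure; ELISA for IP-10; DMSO-referenced bidirectional fit.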

Read-out in experiment [11]: Monokine induced gamma interferon (MIG), CXCL9 (gene 4283)
The experiment in a line: BSK_BE3C_MIG: BioMAP Diversity Plus: BE3C Assay for Monokine induced gamma interferon (MIG) Biomarker Activity (AID 2283035).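 For outcome: MIG protein measured by ELISA in BE3C cultures after 24 h of dosing.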 Conditions: primary human bronchial epithelial cells; actives raise or lower the signal. Summed up: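 hu bronchial epithelial 1° cells, 24 h cpd; MIG by ELISA; bidirectional fit, DMSO = baseline.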

Read-out in experiment [12]: Transforming growth factor beta 1 (TGFb1), TGFB1 (gene 7040)
The experiment in a line: BSK_BE3C_TGFb1: BioMAP Diversity Plus: BE3C Assay for Transforming growth factor beta 1 (TGFb1) Biomarker Activity (AID 2283036;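 for outcome: TGF-b1 protein level measured by ELISA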). Conditions: primary human bronchial epithelial cells; actives raise or lower the signal. An outline of the steps:
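TGF-b1 measured via ELISA, 24 h after chemical dosing of human bronchial epithelial cells (BE3C). Overt cytotoxicity assessed in parallel by SRB (0.1%, TCA-fixed, 560 nm); analysis bidirectional relative to DMSO.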

Read-out in experiment [13]: Plasminogen activator inhibitor-1 (PAI1), SERPINE1 (gene 5054)
As to the kind of experiment: BSK_BE3C_PAI1: BioMAP Diversity Plus: BE3C Assay for Plasminogen activator inhibitor-1 (PAI1) Biomarker Activity (AID 2283037). Conditions: primary human bronchial epithelial cells; actives raise or lower the signal. An outline of the steps: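 In this multiplexed primary-cell system, bronchial epithelial cells receive test chemical and are sampled at 24 h. PAI-1 is read by ELISA, with DMSO serving as negative control for bidirectional fitting.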

Read-out in experiment [14]: urokinase plasminogen activator (uPA), PLAU (gene 5328)
The experiment in a line: BSK_BE3C_uPA: BioMAP Diversity Plus: BE3C Assay for urokinase plasminogen activator (uPA) Biomarker Activity (AID 2283038).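 For outcome: uPA protein level quantified by ELISA in cell cultures; uPA read one day after compound addition.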 Conditions: primary human bronchial epithelial cells; actives raise or lower the signal. Summed up: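 Bronchial epithelial cells (human, primary); chemical 24 h; uPA by ELISA; bidirectional fit vs DMSO. SRB (0.1%, after 10% TCA fixation, 560 nm) in parallel cultures for cytotoxicity.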

Read-out in experiment [15]: Urokinase-type plasminogen activator receptor (uPAR), PLAUR (gene 5329)
The experiment in a line: BSK_BE3C_uPAR: BioMAP Diversity Plus: BE3C Assay for Urokinase-type plasminogen activator receptor (uPAR) Biomarker Activity (AID 2283039).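 For outcome: cells exposed to compound for one day before measurement.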 Conditions: primary human bronchial epithelial cells; actives raise or lower the signal. Summed up:
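Chemically treated human bronchial epithelial cells (lung primary) are assayed for uPAR by ELISA after 24 h, with data fitted in both directions using DMSO as negative control.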

Read-out in experiment [16]: Interleukin-6 (IL6), IL6 (gene 3569)
The experiment in a line: BSK_CASM3C_IL6: BioMAP Diversity Plus: CASM3C Assay for Interleukin-6 (IL6) Biomarker Activity for (AID 2283040). Conditions: primary human coronary artery smooth muscle cells; actives raise or lower the signal.

Read-out in experiment [17]: Tissue plasminogen activator (tPA), PLAT (gene 5327)
As to the kind of experiment: BSK_BE3C_tPA: BioMAP Diversity Plus: BE3C Assay for Tissue plasminogen activator (tPA) Biomarker Activity (AID 2283041).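 Note: tPA level quantified by ELISA one day after compound addition.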 Conditions: primary human bronchial epithelial cells; actives raise or lower the signal. Summed up:
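Using human lung primary bronchial epithelial cells, tPA was measured by ELISA 24 h after dosing; data fitted relative to DMSO.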

Read-out in experiment [18]: Vascular endothelial growth factor receptor 2 (Homo sapiens) (UniProt P35968)
The experiment in a line: BSK_4H_VEGFRII: BioMAP Diversity Plus: 4H Assay for Vascular endothelial growth factor receptor 2 (VEGFR2) Biomarker Activity (AID 2283031).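 For AC50: cell-surface VEGFR2 protein level quantified by ELISA.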 Conditions: primary human endothelial cells (HUVEC); actives raise or lower the signal. An outline of the steps: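 ELISA read-out of VEGFRII in primary human umbilical vein endothelium, taken 24 h after chemical treatment. Responses are expressed relative to DMSO, with bidirectional fitting.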

Read-out in experiment [19]: Pselectin, SELP (gene 6403)
The experiment in a line: BSK_4H_Pselectin: BioMAP Diversity Plus: 4H Assay for Pselectin Biomarker Activity (AID 2283026). Conditions: primary human endothelial cells (HUVEC); actives raise or lower the signal. Summed up:
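Bidirectional fits against DMSO gave the endpoint. Cells: primary human umbilical vein endothelium, chemical-treated for 24 h before ELISA detection of P-selectin.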

A short description of experiment [20]: BSK_4H_SRB: Viability Assessment in the BioMAP Diversity Plus: 4H Assay (AID 2283027).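 Note: cells exposed to compound for 24 h before staining; curves fitted both ways versus DMSO so AC50 may be loss or gain.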 Conditions: primary human endothelial cells (HUVEC). An outline of the steps:
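Cytotoxicity readout: sulforhodamine B (0.1%) staining of total protein after 10% TCA fixation, measured at 560 nm in human umbilical vein endothelium at 24 h. DMSO set the baseline; fitting was bidirectional.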

Chain of human Vitamin D Receptor (VDR), VDR (gene 7421) (P11473 whole entry, looked up, the tested form may be a part): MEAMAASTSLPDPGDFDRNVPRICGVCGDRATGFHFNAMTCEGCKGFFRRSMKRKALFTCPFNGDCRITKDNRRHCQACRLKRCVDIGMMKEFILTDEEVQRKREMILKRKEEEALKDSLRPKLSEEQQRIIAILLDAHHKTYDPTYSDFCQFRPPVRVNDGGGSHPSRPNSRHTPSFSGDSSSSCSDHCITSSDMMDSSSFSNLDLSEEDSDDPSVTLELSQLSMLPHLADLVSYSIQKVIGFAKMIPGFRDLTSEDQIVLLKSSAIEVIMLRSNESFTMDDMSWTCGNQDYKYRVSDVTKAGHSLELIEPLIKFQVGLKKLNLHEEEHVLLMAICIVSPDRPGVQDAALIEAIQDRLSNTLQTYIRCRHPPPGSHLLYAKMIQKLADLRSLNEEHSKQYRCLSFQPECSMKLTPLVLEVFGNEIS

For `CC(C)CCO`, the compound was called inactive in experiment [1], in experiment [2], in experiment [3], in experiment [4], in [5] and in experiment [6]. Also, the result in [7], in experiment [8], in [9], in experiment [10], in experiment [11] and in [12] was inactive. Also, the result in experiment [13], in experiment [14], in experiment [15], in [16] and in [17] was inactive.

As for `CC(C)(O)c1coc(S(=O)(=O)NC(=O)Nc2c3c(cc4c2CCC4)CCC3)c1`, the compound was classed as inactive in experiment [1], in experiment [2], in experiment [3], in experiment [4], in experiment [5] and in [6]. Further, the outcome in experiment [7], in [18], in [8], in experiment [9], in experiment [10] and in experiment [11] was inactive. The outcome in [12], in experiment [13], in experiment [14], in [15] and in experiment [16] was inactive.

Take `C1N2CN3CN1CN(C2)C3`: the outcome in [1], in [2], in experiment [3], in [4], in experiment [5] and in experiment [6] was inactive. Besides, the result in experiment [7], in experiment [18], in [8], in [9], in experiment [10] and in experiment [11] was inactive. Also, the outcome in [12], in experiment [13], in experiment [14], in [15] and in experiment [16] was inactive.

By AC50 is commonly meant the concentration at which the activity in the assay is half-maximal. As for `O=C(CCCCCCCCc1cccnc1)N1CCC(C=C(c2ccccc2)c2ccccc2)CC1`, the AC50 in experiment [1] was 100 µM (active); in experiment [2] it was 8.88 µM (active); in experiment [4], 10.9 µM (active); in experiment [19], 6.41 µM (active); in experiment [20] it was 13.1 µM (active); in experiment [5] it was 34.2 µM (active). The AC50 was 11.2 µM (active) in experiment [7]; 8 µM (active) in experiment [18]; 17.6 µM (active) in [8]; 12.7 µM (active) in experiment [9]; 24.5 µM (active) in [10]; 27.9 µM (active) in [11]. The AC50 was 23.7 µM (active) in experiment [12], 19.3 µM (active) in experiment [13], 24.7 µM (active) in [14] and 17.9 µM (active) in [15]. Also, the outcome in experiment [6] and in experiment [16] was inactive.

Consider `CC(=O)OC[C@H]1O[C@@](COC(C)=O)(O[C@H]2O[C@H](COC(C)=O)[C@@H](OC(C)=O)[C@H](OC(C)=O)[C@H]2OC(C)=O)[C@@H](OC(C)=O)[C@@H]1OC(C)=O`, for which the result in [1], in experiment [2], in [3], in experiment [4], in [5] and in experiment [6] was inactive. The outcome in experiment [7], in [18], in experiment [8], in experiment [9], in [10] and in [11] was inactive. Moreover, the outcome in experiment [12], in experiment [13], in [14], in experiment [15], in [16] and in experiment [17] was inactive.

As for `Clc1nc(Cl)c(Cl)c(Cl)c1Cl`, the outcome in experiment [1], in experiment [2], in [3], in experiment [5], in experiment [6] and in experiment [7] was inactive. Moreover, the result in experiment [18], in experiment [10], in experiment [11], in [12], in [13] and in [14] was inactive. Besides, the outcome in experiment [15], in experiment [16] and in experiment [17] was inactive. Further, the AC50 in experiment [4] was 37.5 µM (active); in [8], 26.4 µM (active); in experiment [9] it was 20 µM (active).

For the compound `CC[C@H]1CC[C@H](NCc2cc3c(cc2OC)[C@H]2C[C@H]2C(=O)N3C)[C@H](c2ccccc2)N1`, the result in [1], in experiment [2], in experiment [3], in [4], in experiment [5] and in experiment [6] was inactive. The result in experiment [7], in experiment [18], in experiment [8], in experiment [9], in [10] and in experiment [11] was inactive. In addition, the result in experiment [12], in experiment [13], in [14], in experiment [15], in [16] and in experiment [17] was inactive.

Source of the values: PubChem BioAssay (EPA / NIEHS).
